Test results reported in the supplement of paper PMC10849652.
About 8,800 targets were measured; listed, in parts, are those with a hit and a random draw of the rest. About 0.5% of all pairs of compound and target were hits.

Columns and labels:
Test in all cases: log2 fold change, soluble protein after heating vs DMSO (PISA); higher = thermal stabilisation; K562 lysate, 10 uM; active = over 0.2 and 3.5 SD of the protein, either way, in both replicates (recomputed)
alvocidib = compound: CN1CC[C@H](c2c(O)cc(O)c3c(=O)cc(-c4ccccc4Cl)oc23)[C@H](O)C1 [alvocidib]
How it was run: (§1)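 Soluble protein was defined as the supernatant remaining after 21,000xg for 90 min, following pooling of heated aliquots and adjustment to 0.5% NP-40 at 4°C. Before that, crude K562 extract at 1 mg/mL protein in PBS pH 7.4 with 1 mM MgCl2 was treated with 10 μM compound for 30 min and heated for 3 min across 48°C-58°C. Quantification used TMTpro 16plex LC-MS/MS with channel sums equalised, and values are log-two fold changes in thermal stability relative to solvent controls from duplicates.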

Tubastatin A = compound: CN1CCc2c(c3ccccc3n2Cc2ccc(C(=O)NO)cc2)C1 [Tubastatin A]
How it was run: as §1

[1] = compound: CNC(=O)C1=CC=CC=C1NC2=NC(=NC=C2Cl)NC3=C(C=C(C=C3)N4CCOCC4)OC
How it was run: as §1

defactinib = compound: CNC(=O)c1ccc(Nc2ncc(C(F)(F)F)c(NCc3nccnc3N(C)S(C)(=O)=O)n2)cc1 [defactinib]
How it was run: as §1

[2] = compound: CNc1nc(-c2ccc3c(N)n[nH]c3c2)cc(N2C[C@@H](C(=O)NC3CCCCC3)CC[C@H]2C)n1
How it was run: as §1

encorafenib = compound: COC(=O)N[C@@H](C)CNc1nccc(-c2cn(C(C)C)nc2-c2cc(Cl)cc(NS(C)(=O)=O)c2F)n1 [encorafenib]
How it was run: as §1

[3] = compound: COC(=O)[C@H](CCSC)NC(=O)C1=C(C=C(C=C1)NC[C@H](CS)N)C2=CC=CC=C2
How it was run: as §1

alisertib = compound: COc1cc(Nc2ncc3c(n2)-c2ccc(Cl)cc2C(c2c(F)cccc2OC)=NC3)ccc1C(=O)O [alisertib]
How it was run: as §1

[4] = compound: COc1cc2nc(-c3cc(F)ccc3O)nc(N[C@@H]3CNC[C@H]3C(C)(C)O)c2cc1OC
How it was run: as §1

gefitinib = compound: COc1cc2ncnc(Nc3ccc(F)c(Cl)c3)c2cc1OCCCN1CCOCC1 [gefitinib]
How it was run: as §1

Measured: log2 fold change

VPS16 (UniProt Q9H269)
inactive: alvocidib 0.032 | Tubastatin A -0.082 | [1] 0.002 | defactinib -0.006 | [2] 0 | encorafenib 0.049 | [3] -0.069 | alisertib 0.031 | [4] -0.004 | gefitinib 0.013

USP9X (UniProt Q93008)
inactive: alvocidib -0.009 | Tubastatin A -0.114 | [1] 0.016 | defactinib 0.026 | [2] -0.04 | encorafenib 0.007 | [3] 0.023 | alisertib 0.016 | [4] 0.013 | gefitinib 0.002

VRK1 (UniProt Q99986)
active: alvocidib 0.385
inactive: Tubastatin A -0.096 | [1] 0.008 | defactinib -0.067 | [2] 0.017 | encorafenib -0.027 | [3] 0.047 | alisertib -0.004 | [4] -0.007 | gefitinib -0.026

USP10 isoform 2 (UniProt Q14694)
inactive: alvocidib 0.006 | Tubastatin A -0.118 | [1] 0.015 | defactinib 0.017 | [2] 0.021 | encorafenib 0.019 | [3] 0.04 | alisertib 0.012 | [4] -0.009 | gefitinib -0.018

UNC13D (UniProt Q70J99)
inactive: alvocidib 0.015 | Tubastatin A -0.117 | [1] 0.014 | defactinib 0.026 | [2] -0.035 | encorafenib 0.059 | [3] 0.054 | alisertib -0.005 | [4] 0.001 | gefitinib -0.034

USP3 (UniProt Q9Y6I4)
inactive: alvocidib 0.002 | Tubastatin A -0.154 | [1] -0.046 | defactinib 0.013 | [2] -0.024 | encorafenib 0.03 | [3] 0.022 | alisertib -0.008 | [4] 0.028 | gefitinib -0.005

VPS11 (UniProt Q9H270)
inactive: alvocidib 0.039 | Tubastatin A -0.113 | [1] 0.023 | defactinib 0.022 | [2] -0.026 | encorafenib 0.016 | [3] -0.096 | alisertib 0.002 | [4] 0.019 | gefitinib -0.007

WDHD1 (UniProt O75717)
inactive: alvocidib 0.042 | Tubastatin A -0.073 | [1] 0.004 | defactinib -0.002 | [2] -0.011 | encorafenib -0.019 | [3] 0.098 | alisertib -0.016 | [4] -0.003 | gefitinib 0.015

WAC (UniProt Q9BTA9)
inactive: alvocidib -0.008 | Tubastatin A -0.035 | [1] 0.068 | defactinib 0.013 | [2] 0.007 | encorafenib -0.006 | [3] 0.118 | alisertib -0.019 | [4] -0.01 | gefitinib 0.009

XPO1 (UniProt O14980)
inactive: alvocidib 0.005 | Tubastatin A -0.096 | [1] -0.011 | defactinib 0.016 | [2] -0.013 | encorafenib 0.034 | [3] -0.101 | alisertib 0.013 | [4] 0.023 | gefitinib -0.007

ZDHHC18 (UniProt Q9NUE0)
inactive: alvocidib -0.09 | Tubastatin A -0.016 | [1] 0.222 | defactinib 0.029 | [2] -0.044 | encorafenib -0.038 | [3] 0.042 | alisertib -0.131 | [4] -0.036 | gefitinib -0.069

WDR41 (UniProt Q9HAD4)
inactive: alvocidib -0.061 | Tubastatin A -0.14 | [1] 0.021 | defactinib -0.044 | [2] 0.017 | encorafenib 0.081 | [3] -0.121 | alisertib 0.033 | [4] -0.047 | gefitinib 0.083

WDR6 (UniProt Q9NNW5)
inactive: alvocidib -0.009 | Tubastatin A -0.077 | [1] -0.004 | defactinib 0.003 | [2] -0.011 | encorafenib 0.015 | [3] 0.031 | alisertib 0.005 | [4] 0.016 | gefitinib -0.013

UTP18 (UniProt Q9Y5J1)
inactive: alvocidib 0.009 | Tubastatin A -0.05 | [1] 0.075 | defactinib -0.086 | [2] -0.049 | encorafenib -0.028 | [3] 0.006 | alisertib -0.032 | [4] -0.05 | gefitinib -0.046

WDR62 isoform 4 (UniProt O43379)
Sequence of UniProt O43379 (O43379 whole entry, looked up): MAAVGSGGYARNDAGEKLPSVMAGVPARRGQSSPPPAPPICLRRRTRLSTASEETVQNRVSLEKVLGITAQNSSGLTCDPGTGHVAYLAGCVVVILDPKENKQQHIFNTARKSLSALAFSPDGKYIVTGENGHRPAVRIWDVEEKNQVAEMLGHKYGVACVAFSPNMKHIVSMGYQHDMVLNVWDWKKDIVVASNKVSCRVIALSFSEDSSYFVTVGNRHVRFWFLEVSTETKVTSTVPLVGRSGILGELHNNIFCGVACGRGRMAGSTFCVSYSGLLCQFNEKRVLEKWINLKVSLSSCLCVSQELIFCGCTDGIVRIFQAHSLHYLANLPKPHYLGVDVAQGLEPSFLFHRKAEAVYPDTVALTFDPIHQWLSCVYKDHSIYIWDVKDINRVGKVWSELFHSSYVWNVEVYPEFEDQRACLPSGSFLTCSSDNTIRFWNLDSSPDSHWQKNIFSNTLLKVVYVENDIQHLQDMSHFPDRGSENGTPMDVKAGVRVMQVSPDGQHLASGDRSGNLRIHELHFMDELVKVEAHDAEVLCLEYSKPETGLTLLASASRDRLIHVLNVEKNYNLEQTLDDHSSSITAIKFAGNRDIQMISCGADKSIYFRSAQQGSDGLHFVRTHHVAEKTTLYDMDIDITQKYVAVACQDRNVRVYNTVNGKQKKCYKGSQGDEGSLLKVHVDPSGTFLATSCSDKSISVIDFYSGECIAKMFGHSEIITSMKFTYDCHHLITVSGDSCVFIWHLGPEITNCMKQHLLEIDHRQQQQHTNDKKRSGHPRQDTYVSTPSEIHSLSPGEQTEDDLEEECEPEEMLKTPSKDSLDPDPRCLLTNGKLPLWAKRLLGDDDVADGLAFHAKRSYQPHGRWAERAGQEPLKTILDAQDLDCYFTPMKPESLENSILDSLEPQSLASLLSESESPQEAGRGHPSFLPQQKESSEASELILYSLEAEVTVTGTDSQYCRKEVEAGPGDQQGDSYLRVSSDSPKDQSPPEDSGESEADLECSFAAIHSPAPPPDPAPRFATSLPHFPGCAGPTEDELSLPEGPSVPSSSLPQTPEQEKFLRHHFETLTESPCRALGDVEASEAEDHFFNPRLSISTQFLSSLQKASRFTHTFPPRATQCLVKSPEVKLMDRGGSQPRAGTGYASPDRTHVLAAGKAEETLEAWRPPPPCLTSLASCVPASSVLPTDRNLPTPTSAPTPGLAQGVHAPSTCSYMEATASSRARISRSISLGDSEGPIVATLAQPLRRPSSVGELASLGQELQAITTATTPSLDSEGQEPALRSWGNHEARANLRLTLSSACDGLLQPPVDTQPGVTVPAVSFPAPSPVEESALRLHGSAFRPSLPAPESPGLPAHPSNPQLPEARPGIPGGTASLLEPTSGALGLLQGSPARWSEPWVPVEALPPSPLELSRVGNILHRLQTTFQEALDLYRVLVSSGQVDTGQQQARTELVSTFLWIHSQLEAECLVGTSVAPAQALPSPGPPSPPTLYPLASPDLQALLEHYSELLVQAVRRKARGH
inactive: alvocidib 0.018 | Tubastatin A -0.132 | [1] 0.012 | defactinib -0.007 | [2] 0.048 | encorafenib 0.054 | [3] -0.01 | alisertib 0.005 | [4] 0.052 | gefitinib 0.013

YDJC (UniProt A8MPS7)
inactive: alvocidib -0.039 | Tubastatin A 0.052 | [1] 0.014 | defactinib -0.026 | [2] 0.014 | encorafenib -0.025 | [3] -0.036 | alisertib 0.035 | [4] 0.007 | gefitinib -0.02

VAV3 isoform 4 (UniProt Q9UKW4)
inactive: alvocidib -0.305 | Tubastatin A -0.202 | [1] 0.032 | defactinib -0.295 | [2] 0.053 | encorafenib 0 | [3] 0.049 | alisertib -0.004 | [4] 0.054 | gefitinib 0.036

ZNHIT6 (UniProt Q9NWK9)
Sequence of UniProt Q9NWK9 (Q9NWK9 whole entry, looked up): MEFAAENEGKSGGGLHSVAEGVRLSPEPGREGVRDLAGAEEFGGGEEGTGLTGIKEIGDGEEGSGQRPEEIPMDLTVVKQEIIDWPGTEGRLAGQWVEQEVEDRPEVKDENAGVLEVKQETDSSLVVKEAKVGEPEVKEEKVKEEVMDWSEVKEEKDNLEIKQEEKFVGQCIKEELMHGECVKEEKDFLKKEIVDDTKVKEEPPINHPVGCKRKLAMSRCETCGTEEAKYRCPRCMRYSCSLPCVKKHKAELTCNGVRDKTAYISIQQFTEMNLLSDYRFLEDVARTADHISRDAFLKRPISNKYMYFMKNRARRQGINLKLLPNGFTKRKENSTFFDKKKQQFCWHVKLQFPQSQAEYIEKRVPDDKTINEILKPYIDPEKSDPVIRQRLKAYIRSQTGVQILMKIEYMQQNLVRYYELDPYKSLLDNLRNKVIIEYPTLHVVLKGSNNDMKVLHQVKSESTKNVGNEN
inactive: alvocidib 0.004 | Tubastatin A -0.046 | [1] 0.034 | defactinib -0.04 | [2] 0.086 | encorafenib 0.037 | [3] 0.118 | alisertib -0.021 | [4] -0.022 | gefitinib 0.008

USP8 (UniProt P40818)
inactive: alvocidib 0.023 | Tubastatin A -0.018 | [1] 0.014 | defactinib 0.02 | [2] 0.005 | encorafenib 0.004 | [3] 0.102 | alisertib -0.011 | [4] 0.002 | gefitinib 0.015

WDR45 isoform 2 (UniProt Q9Y484)
inactive: alvocidib -0.065 | Tubastatin A -0.067 | [1] -0.001 | defactinib 0.013 | [2] -0.059 | encorafenib -0.042 | [3] -0.051 | alisertib 0.021 | [4] -0.008 | gefitinib 0.037

UPF3B (UniProt Q9BZI7)
Sequence of UniProt Q9BZI7 (Q9BZI7 whole entry, looked up): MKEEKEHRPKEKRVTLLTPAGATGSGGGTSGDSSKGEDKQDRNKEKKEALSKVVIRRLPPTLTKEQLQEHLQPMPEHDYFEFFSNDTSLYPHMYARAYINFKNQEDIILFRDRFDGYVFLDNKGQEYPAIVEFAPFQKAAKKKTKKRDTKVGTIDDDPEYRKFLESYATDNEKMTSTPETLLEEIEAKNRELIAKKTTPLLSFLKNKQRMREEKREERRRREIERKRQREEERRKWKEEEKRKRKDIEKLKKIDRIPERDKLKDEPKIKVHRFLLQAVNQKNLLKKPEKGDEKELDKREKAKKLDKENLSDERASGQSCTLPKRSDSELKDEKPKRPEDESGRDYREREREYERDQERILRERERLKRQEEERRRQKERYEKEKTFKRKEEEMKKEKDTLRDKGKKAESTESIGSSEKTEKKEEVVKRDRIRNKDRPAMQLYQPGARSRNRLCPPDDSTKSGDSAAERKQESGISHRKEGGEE
inactive: alvocidib -0.105 | Tubastatin A -0.001 | [1] 0.023 | defactinib -0.015 | [2] 0.011 | encorafenib 0.011 | [3] 0.049 | alisertib 0.021 | [4] -0.021 | gefitinib -0.038

USP48 (UniProt Q86UV5)
Sequence of UniProt Q86UV5 (Q86UV5 whole entry, looked up): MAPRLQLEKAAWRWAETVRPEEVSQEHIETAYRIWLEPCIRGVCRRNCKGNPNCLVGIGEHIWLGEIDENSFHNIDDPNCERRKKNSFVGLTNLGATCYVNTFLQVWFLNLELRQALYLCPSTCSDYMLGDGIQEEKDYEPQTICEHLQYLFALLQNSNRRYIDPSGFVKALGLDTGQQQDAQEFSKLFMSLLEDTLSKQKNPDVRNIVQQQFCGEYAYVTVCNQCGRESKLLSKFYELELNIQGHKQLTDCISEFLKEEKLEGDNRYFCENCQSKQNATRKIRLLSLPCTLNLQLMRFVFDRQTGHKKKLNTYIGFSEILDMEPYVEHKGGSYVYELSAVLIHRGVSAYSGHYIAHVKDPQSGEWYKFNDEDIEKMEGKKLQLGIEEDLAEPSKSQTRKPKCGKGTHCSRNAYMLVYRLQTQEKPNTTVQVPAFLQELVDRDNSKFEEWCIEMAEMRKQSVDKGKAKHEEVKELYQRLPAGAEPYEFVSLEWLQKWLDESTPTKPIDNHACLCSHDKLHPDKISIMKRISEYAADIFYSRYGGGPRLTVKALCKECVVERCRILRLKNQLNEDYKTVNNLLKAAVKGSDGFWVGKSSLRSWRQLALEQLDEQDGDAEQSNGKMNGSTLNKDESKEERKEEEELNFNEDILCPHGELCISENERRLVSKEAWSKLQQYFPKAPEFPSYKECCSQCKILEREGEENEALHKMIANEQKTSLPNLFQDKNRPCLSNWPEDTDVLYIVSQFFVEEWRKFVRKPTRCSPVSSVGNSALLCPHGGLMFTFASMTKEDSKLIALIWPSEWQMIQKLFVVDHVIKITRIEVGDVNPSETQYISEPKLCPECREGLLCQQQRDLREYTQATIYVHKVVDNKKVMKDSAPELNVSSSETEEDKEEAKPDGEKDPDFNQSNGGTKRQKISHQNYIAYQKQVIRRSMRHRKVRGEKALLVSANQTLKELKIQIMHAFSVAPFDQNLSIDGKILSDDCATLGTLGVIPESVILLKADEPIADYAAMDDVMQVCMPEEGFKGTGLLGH
inactive: alvocidib -0.193 | Tubastatin A -0.069 | [1] 0.123 | defactinib 0.024 | [2] 0.054 | encorafenib -0.016 | [3] 0.018 | alisertib -0.015 | [4] 0.09 | gefitinib -0.069

ZNF318 (UniProt Q5VUA4)
inactive: alvocidib 0.033 | Tubastatin A -0.177 | [1] 0.034 | defactinib -0.055 | [2] -0.002 | encorafenib 0.03 | [3] 0.117 | alisertib 0.03 | [4] 0.142 | gefitinib 0.025

VPS13C (UniProt Q709C8)
inactive: alvocidib 0.008 | Tubastatin A 0.034 | [1] 0.002 | defactinib 0.014 | [2] 0.023 | encorafenib 0.192 | [3] -0.131 | alisertib 0.111 | [4] 0.157 | gefitinib 0.131

VPS18 (UniProt Q9P253)
Sequence of UniProt Q9P253 (Q9P253 whole entry, looked up): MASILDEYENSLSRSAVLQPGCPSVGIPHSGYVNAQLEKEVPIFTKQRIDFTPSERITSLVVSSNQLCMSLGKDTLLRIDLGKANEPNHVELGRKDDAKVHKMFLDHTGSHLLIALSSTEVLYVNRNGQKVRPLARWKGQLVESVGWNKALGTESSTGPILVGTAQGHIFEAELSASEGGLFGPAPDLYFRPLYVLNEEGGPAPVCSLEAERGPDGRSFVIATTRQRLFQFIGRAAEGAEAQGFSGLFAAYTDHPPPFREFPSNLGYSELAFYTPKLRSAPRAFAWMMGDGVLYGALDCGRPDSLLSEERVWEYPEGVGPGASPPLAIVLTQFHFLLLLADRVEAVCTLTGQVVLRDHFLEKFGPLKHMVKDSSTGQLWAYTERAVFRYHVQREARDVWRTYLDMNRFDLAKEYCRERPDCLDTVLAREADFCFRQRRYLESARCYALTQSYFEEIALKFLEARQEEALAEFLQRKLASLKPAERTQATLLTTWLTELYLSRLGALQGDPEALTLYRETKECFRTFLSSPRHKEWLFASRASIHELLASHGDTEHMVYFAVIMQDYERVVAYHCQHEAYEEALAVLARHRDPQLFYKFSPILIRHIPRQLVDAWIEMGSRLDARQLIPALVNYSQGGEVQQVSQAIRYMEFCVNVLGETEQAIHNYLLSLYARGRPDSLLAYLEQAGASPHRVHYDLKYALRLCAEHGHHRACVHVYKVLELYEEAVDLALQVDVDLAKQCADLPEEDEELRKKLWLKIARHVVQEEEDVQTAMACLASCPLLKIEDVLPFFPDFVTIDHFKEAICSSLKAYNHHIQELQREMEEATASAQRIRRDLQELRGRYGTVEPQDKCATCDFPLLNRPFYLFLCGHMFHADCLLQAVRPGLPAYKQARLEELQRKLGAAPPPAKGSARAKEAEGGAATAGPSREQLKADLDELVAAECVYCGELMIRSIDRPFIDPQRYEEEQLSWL
inactive: alvocidib -0.016 | Tubastatin A -0.106 | [1] 0.011 | defactinib -0.057 | [2] -0.008 | encorafenib 0.019 | [3] -0.125 | alisertib 0.005 | [4] -0.006 | gefitinib 0.006

YTHDF3 (UniProt Q7Z739)
Sequence of UniProt Q7Z739 (Q7Z739 whole entry, looked up): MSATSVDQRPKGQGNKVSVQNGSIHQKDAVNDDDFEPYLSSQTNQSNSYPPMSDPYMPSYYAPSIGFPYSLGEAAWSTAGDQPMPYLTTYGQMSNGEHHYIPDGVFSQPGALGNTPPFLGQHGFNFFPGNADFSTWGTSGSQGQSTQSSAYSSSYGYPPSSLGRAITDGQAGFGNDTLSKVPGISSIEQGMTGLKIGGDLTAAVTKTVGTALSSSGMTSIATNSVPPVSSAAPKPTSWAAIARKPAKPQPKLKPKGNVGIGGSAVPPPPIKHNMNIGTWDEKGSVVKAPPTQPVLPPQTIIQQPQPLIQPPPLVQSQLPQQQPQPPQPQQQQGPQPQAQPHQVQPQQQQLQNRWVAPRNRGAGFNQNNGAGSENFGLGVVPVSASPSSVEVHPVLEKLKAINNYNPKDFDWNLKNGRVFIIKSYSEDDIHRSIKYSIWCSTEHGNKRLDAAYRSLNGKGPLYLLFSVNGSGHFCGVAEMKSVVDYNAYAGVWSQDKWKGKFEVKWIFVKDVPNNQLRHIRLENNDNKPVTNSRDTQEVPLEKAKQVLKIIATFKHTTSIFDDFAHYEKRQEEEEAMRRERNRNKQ
inactive: alvocidib 0.03 | Tubastatin A -0.108 | [1] -0.071 | defactinib -0.05 | [2] -0.112 | encorafenib 0.097 | [3] 0.024 | alisertib 0.043 | [4] 0.009 | gefitinib 0.013

WDCP (UniProt Q9H6R7)
inactive: alvocidib 0.019 | Tubastatin A -0.138 | [1] 0.025 | defactinib 0.005 | [2] 0.032 | encorafenib 0.024 | [3] -0.019 | alisertib 0.01 | [4] 0.062 | gefitinib -0.017

VPS54 (UniProt Q9P1Q0)
inactive: alvocidib -0.07 | Tubastatin A 0 | [1] 0.059 | defactinib -0.07 | [2] 0.013 | encorafenib -0.001 | [3] 0.105 | alisertib -0.024 | [4] 0.071 | gefitinib 0.089

WDR3 (UniProt Q9UNX4)
inactive: alvocidib 0.008 | Tubastatin A -0.099 | [1] -0.013 | defactinib 0.031 | [2] -0.048 | encorafenib -0.008 | [3] 0.046 | alisertib 0.03 | [4] -0.007 | gefitinib -0.01

ZMYM1 (UniProt Q5SVZ6)
inactive: alvocidib -0.162 | Tubastatin A -0.098 | [1] 0.071 | defactinib -0.035 | [2] 0.067 | encorafenib 0.063 | [3] -0.038 | alisertib -0.008 | [4] 0.03 | gefitinib 0.009
